± gives the standard deviation of the averaged measurements. In all, about 25,000 sequences were measured (“ln(normalized median fluorescence intensity)”: median about 8.9, highest 2% from about 10 on). This is one part of a sample in which the highest values are shown more often than they occur.

This test relates to PfAP2-LT AP2 domain (GST-tagged). The test can be described thus: gcPBM binding intensity (ln(normalized median fluorescence intensity)); higher = stronger DNA binding. An outline of the steps:
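After 1 h on an Agilent 4 × 180k array of primer-extended double-stranded 36-bp intergenic genomic probes and negative controls, bound GST-tagged P. falciparum DNA-binding domains were detected with Alexa488 anti-GST antibody and scanned at 488 nm. The domains had been expressed in E. coli, and binding took place in 1× PBS with 1% milk, 0.2 mg/ml BSA, 0.5% salmon testes DNA and 0.03% Triton X-100. Binding intensity is the highest Masliner-normalised natural-log median intensity across replicate spots of either probe orientation.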
Consider “GGTAATTATTTTGGTTGTACTCAAATATATAATATT [XGTACX_site291]”, for which the “gcPBM binding intensity (ln)” value turned out to be 8.89 ± 0.23.
The result for “TTTGCCCAAAAAGGTACACACCACAATGTACATAAA [CACACA_site4599]” reads 8.85 ± 0.49; that for “TAATTAACCTATGCATTCATATAGATACATAAATAT [CACACA_negctrl_site885]”, 8.72 ± 0.51.
On to “ATATATATATATAATGCACACATTATAAATTATGTA [CACACA_site5802]”, for which the “gcPBM binding intensity (ln)” value was determined as 9.02 ± 0.31.
Take “CATACATACATACATACACACATACAGATATATATA [CACACA_site4890]”: the “gcPBM binding intensity (ln)” value was 9.4 ± 0.38.
On to “CTTGTCATTTTGCACACACACATGTATAGGTTATTA [CACACA_site7431]”, for which the “gcPBM binding intensity (ln)” value came out at 9.67 ± 0.16.
The result for “ATATTGGAATAAATTTGTACATATATATATTATTCA [XGTACX_site916]” reads 8.7 ± 0.44.
As for “ATAAAATCTTAATCAACAAACAAACAAAAAAAAAAT [CACACA_negctrl_site1161]”, the figure is 8.77 ± 0.48; as for “ATATATATATATGTTAGTACTTATATTGAAATGGTA [XGTACX_site1406]”, 9.05 ± 0.042; as for “GATACATAGAAACACACACACATACATATATACATA [CACACA_site3438]”, 9.92 ± 0.26.
In the case of “AAAAAAAAAAAAAAAACACACATACACCCAGACACA [CACACA_site5807]”, the “gcPBM binding intensity (ln)” value is 9.71 ± 0.18.
“TTGGCATACGGACACACACACACACCCAGACATATA [CACACA_site4492]”: the “gcPBM binding intensity (ln)” value was found to be 9.84 ± 0.18.
Turning to “AAAAAACACCCATACACACACACACCGATATATATA [CACACA_site5808]”, the “gcPBM binding intensity (ln)” value stood at 10.2 ± 0.24.
As for “TAATTATATAAATACACACACATACACCCAAATAAA [CACACA_site5819]”, the “gcPBM binding intensity (ln)” value came out at 9.8 ± 0.2.
For the sequence “TTTTACACTTTTTTTTGTACACACTAAAAAGATTAA [XGTACX_site8407]”, the “gcPBM binding intensity (ln)” value was 8.59 ± 0.52.
Turning to “TGAAATGATATATAAACACACATATATATATATATA [CACACA_site3511]”, the “gcPBM binding intensity (ln)” value amounted to 9.62 ± 0.25.
On to “ATGAACAAGGGGCACACACACATTATGACTAATTTA [CACACA_site3204]”, for which the “gcPBM binding intensity (ln)” value was 9.6 ± 0.45.
In the case of “TTTGAGATAAAAGACTGTACTTAGAATGTATAAAAA [XGTACX_site203]”, the “gcPBM binding intensity (ln)” value was found to be 8.48 ± 0.6.
Take “AATATAATGTAATATACACACATATATTTCTCTTTT [CACACA_site5451]”: the “gcPBM binding intensity (ln)” value is 8.95 ± 0.45.
As to “ATAAAGCACACCGACACACACATATATATATATATA [CACACA_site1047]”, the “gcPBM binding intensity (ln)” value amounted to 10.54 ± 0.099.
Consider “CAACAACAAAAAAAAAAATAATAATAATAAAAAATA [TGCATGCA_negctrl_site271]”, for which the “gcPBM binding intensity (ln)” value is 8.71 ± 0.5.
Turning to “TATTAATACGGACACACACACACACTAGATAAAATA [CACACA_site4295]”, the “gcPBM binding intensity (ln)” value worked out at 10.1 ± 0.11.
For “ATAATATGAAAACACACACACACACTAATAAAAAAA [CACACA_site8617]”, the “gcPBM binding intensity (ln)” value was determined as 10.3 ± 0.16.
For “AAAAAAAAAAAAAACACACACACACGCACATATACA [CACACA_site7288]”, the “gcPBM binding intensity (ln)” value worked out at 10.1 ± 0.3.
The result for “TAAACACCCATATAAACACACATACATACATACATA [CACACA_site5383]” reads 9.53 ± 0.4.
As to “AAAAAAAAAAGACACACACACACATAAATATAAATA [CACACA_site6215]”, the “gcPBM binding intensity (ln)” value was found to be 10.2 ± 0.42.
For the sequence “AAAAAAATTTGGCATACACACACACCCCCACCCACA [CACACA_site8094]”, the “gcPBM binding intensity (ln)” value was 10.41 ± 0.05.
Regarding “AAAACAAACCCATTTACACACATAAATAAATCAATT [CACACA_site6126]”, the “gcPBM binding intensity (ln)” value was found to be 9.38 ± 0.3.
The result for “ATAGTATACAGACACACACACACACCGATATATATA [CACACA_site8511]” reads 10.1 ± 0.13; that for “ATATAATAAATATGTTGTACTATAAAAAATAGCCAT [XGTACX_site4710]”, 8.78 ± 0.33.
The result for ATTATATTTATGTTGGTGCATTATACATGAAATTTA reads 8.68 ± 0.4; that for “ACATATAATAAAAAATGTACACACATAAGAAAATTT [XGTACX_site6153]”, 9.16 ± 0.38; that for “AAAAAAAAAAAAAAAAAAAAAAAAATATATATATAT [CACACA_negctrl_site436]”, 9.25 ± 0.27.
Turning to “AAAAAAACATGAAACACACACAAATATATATATATA [CACACA_site1884]”, the “gcPBM binding intensity (ln)” value came to 9.53 ± 0.52.
Regarding “AAAATTGGTGAAAATGAAAATATGATTATATGTATA [XGTACX_negctrl_site505]”, the “gcPBM binding intensity (ln)” value turned out to be 8.56 ± 0.53.
On to “ATGTTGTACAGACACACACACAAAAAAAAAATAAAA [CACACA_site7184]”, for which the “gcPBM binding intensity (ln)” value amounted to 9.46 ± 0.56.
On to “ATTAATAAATAAATGACACACACACCCACAAAAAAA [CACACA_site8839]”, for which the “gcPBM binding intensity (ln)” value turned out to be 9.9 ± 0.12.
As for “AAAACACGCGGACACACACACACACGCCCACATATA [CACACA_site7105]”, the “gcPBM binding intensity (ln)” value stood at 10.1 ± 0.33.
On to “AAAAAAAATATATATGCACACACAAAAAAACAAATT [CACACA_site8349]”, for which the “gcPBM binding intensity (ln)” value was 9.48 ± 0.37.
For “TTTTTATTTATTAATACACACACACCCACCCACAAA [CACACA_site7965]”, the “gcPBM binding intensity (ln)” value was 9.805 ± 0.064.
With “TTCCCCCCCAGACACACACACACATACATACCACAT [CACACA_site2305]”, the “gcPBM binding intensity (ln)” value is 11.1 ± 0.77.
“TATAAAATACTGTATCGATGGGGGAGGGCGCAGGGG [TGCATGCA_negctrl_site250]”: the “gcPBM binding intensity (ln)” value turned out to be 10.4 ± 0.16.
“ATAATATAATAATACACACTCATTATATATATAAAG [CACACA_site3956]”: the “gcPBM binding intensity (ln)” value is 8.82 ± 0.43.
The result for “AAAAAAAAAAAAAACACACACATACACCCAAAAATG [CACACA_site4223]” reads 9.66 ± 0.24; that for “TGGTAATACCCATACACACACACATACACATATATA [CACACA_site8877]”, 9.76 ± 0.32.
Take “GACAAAAAATTAAAATAAAATAATAATATAATAAAA [GTGCAC_negctrl_site234]”: the “gcPBM binding intensity (ln)” value came out at 8.55 ± 0.67.
Take “TTTGCCATAAAACACACACACATGTAAACCCCCTTT [CACACA_site1646]”: the “gcPBM binding intensity (ln)” value was found to be 9.76 ± 0.2.
Turning to “TACATATTTTATAACTGTACTTTTTTATTATCCAAT [XGTACX_site5396]”, the “gcPBM binding intensity (ln)” value was found to be 8.71 ± 0.47.
On to “TAAATTAAAAAACACACACACAAAAAAAAAAAAAAA [CACACA_site2263]”, for which the “gcPBM binding intensity (ln)” value turned out to be 9.41 ± 0.51.
Consider “AATATACAAAATATCACACATATAAAATAATATATA [CACACA_site6067]”, for which the “gcPBM binding intensity (ln)” value worked out at 8.88 ± 0.45.
For “AAATAAAATAAAACAACACACACGAATGTATAAATA [CACACA_site885]”, the “gcPBM binding intensity (ln)” value was 9.45 ± 0.33.
The result for “TTATTTAAAATTTTTATGCGTATATATATAGGAACA [CACACA_negctrl_site388]” reads 8.35 ± 0.39.
As for “GGTCATCATCGGTATTGTACAAAAATGTGAAAATTA [XGTACX_site639]”, the figure is 8.73 ± 0.48.
For the sequence “TTCTTTTTTCTTTATGGTACGTGTAATATATATCAA [XGTACX_site7960]”, the “gcPBM binding intensity (ln)” value is 8.82 ± 0.45.
Consider “TCATAGTATAAACACACACACACACCCATATATATA [CACACA_site8512]”, for which the “gcPBM binding intensity (ln)” value is 10.1 ± 0.31.
With “TCTTTTTGCATGTGTGTGCGCACAAAATACACAAAA [GTGCAC_site9718]”, the “gcPBM binding intensity (ln)” value was found to be 9.39 ± 0.3.

The values are drawn from the supplement of paper PMC11417369.
